Among the test systems are PAK1; PAK2; PAK3; PAK4; PAK6; PAK7; PDGFRA; PDGFRB; PDPK1; PFTAIRE2; PHKG1; PHKG2; PIK3C2B; PIK3C2G; PIK3CA; PIK3CB.
Holding throughout (settings): concentration: 1 μM, replicates: in singlicate; n = 1
A further assay deals with T1, PCTK1.
T1 construct: gene CDK16

Another assay has as its system T2, PCTK2.
T2 construct: gene CDK17

The test system of a further assay is T3, PCTK3.
T3 construct: gene CDK18

For a further assay, the system named is T4, PFTK1.
T4 construct: gene CDK14

We go through ten compounds from paper PMC5540273 (PLoS ONE, 2017).
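Also: KINOMEscan kinase panel screen.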

For `Cl.Cn1ccc(-c2cccc(Nc3ccnc4cc(-c5nccs5)ccc34)c2)n1` [GW525701], the “%Inh” value came to 0% in the assay on PAK1; 0% in the assay on PAK2; 18% with PAK3; 0% in the assay on PAK4; 0% with PAK6; 100% in the assay with PAK7. Also, the “%Inh” value was 0% in the assay on PCTK1; 0% with PCTK2; 30% in the assay on PCTK3; 0% in the assay on PDGFRA; 40% in the assay on PDGFRB; 0% in the assay on PDPK1. Moreover, the “%Inh” value in the assay on PFTAIRE2 is 0%; in the assay on PFTK1, 5%; in the assay with PHKG1, 0%; with PHKG2 it was 0%; in the assay with PIK3C2B it was 0%; with PIK3C2G, 0%. In addition, the “%Inh” value with PIK3CA and in the assay on PIK3CB was 0% throughout.
On to `O=C(Nc1ccccc1)Nc1ccc(Oc2ccc3nccn3n2)cc1`, for which the “%Inh” value turned out to be 0% in the assay on PAK1; 8% with PAK2; 0% in the assay with PAK3; 0% in the assay with PAK4; 0% in the assay with PAK6; 0% in the assay with PAK7. For the same compound, the “%Inh” value in the assay on PCTK1 stood at 0%; in the assay with PCTK2 it was 2%; in the assay on PCTK3, 0%; with PDGFRA it was 83%; in the assay on PDGFRB, 99%; with PDPK1, 0%. Moreover, the “%Inh” value with PFTAIRE2 is 0%; in the assay on PFTK1, 0%; in the assay on PHKG1, 0%; in the assay on PHKG2, 5%; in the assay on PIK3C2B, 0%; with PIK3C2G, 0%. Further, the “%Inh” value in the assay with PIK3CA and in the assay with PIK3CB was 0% throughout.
Turning to `Fc1ccc(Nc2nccc(-c3c(-c4ccc(Cl)cc4)nn4ncccc34)n2)cc1F` [GW829058], the “%Inh” value in the assay on PAK1 is 21%; with PAK2 it was 24%; in the assay with PAK3 it was 15%; in the assay on PAK4, 27%; with PAK6 it was 34%; in the assay with PAK7, 14%. Moreover, the “%Inh” value with PCTK1 was 23%; in the assay with PCTK2, 0%; in the assay with PCTK3 it was 13%; in the assay on PDGFRA, 19%; in the assay on PDGFRB, 44%; with PDPK1, 12%. In addition, the “%Inh” value is listed as 4% in the assay on PFTAIRE2; 10% in the assay with PFTK1; 7% with PHKG1; 0% in the assay on PHKG2; 6% in the assay with PIK3C2B; 29% in the assay with PIK3C2G. The results for the “%Inh” value in the assay with PIK3CA and in the assay on PIK3CB were 25% and 50%, respectively.
As for `C[C@@H]1CCN(C(=O)CO)C[C@@H]1N(C)c1ncnc2[nH]ccc12`, the “%Inh” value is 0% in the assay with PAK1; 0% in the assay with PAK2; 0% in the assay on PAK3; 0% in the assay on PAK4; 0% with PAK6; 2% in the assay on PAK7. In addition, the “%Inh” value in the assay with PCTK1 was 0%; with PCTK2, 0%; in the assay with PCTK3, 4%; in the assay with PDGFRA it was 0%; in the assay on PDGFRB, 14%; with PDPK1 it was 0%. Moreover, the “%Inh” value in the assay on PFTAIRE2 amounted to 0%; in the assay with PFTK1 it was 0%; in the assay on PHKG1, 4%; with PHKG2 it was 0%; with PIK3C2B, 0%; in the assay on PIK3C2G it was 3%. Besides, the “%Inh” value in the assay on PIK3CA and in the assay on PIK3CB was 0% in each case.
For the compound `CCc1nc(-c2cccc(N(C)S(=O)(=O)c3ccccc3)c2)c(-c2ccnc(Nc3ccc(N4CCN(C(C)=O)CC4)nc3)n2)s1` [GSK1645895], the “%Inh” value with PAK1 is 6%; in the assay on PAK2, 0%; with PAK3, 0%; with PAK4, 0%; in the assay on PAK6 it was 5%; with PAK7 it was 5%. Further, the “%Inh” value with PCTK1 is recorded as 8%; with PCTK2, 24%; in the assay with PCTK3, 4%; in the assay on PDGFRA, 14%; with PDGFRB, 32%; in the assay on PDPK1, 0%. The “%Inh” value with PFTAIRE2 was 25%; in the assay on PFTK1 it was 20%; in the assay on PHKG1, 0%; in the assay on PHKG2, 0%; with PIK3C2B, 0%; with PIK3C2G, 0%. In addition, the “%Inh” value in the assay with PIK3CA and in the assay with PIK3CB was 0% in each case.
With `Cl.Fc1ccccc1COc1ccc(Nc2ncnc3ccc(-c4nnc(C(F)(F)F)o4)cc23)cc1Cl` [GW424170], the “%Inh” value in the assay with PAK1 is recorded as 0%; with PAK2, 0%; in the assay with PAK3, 0%; in the assay on PAK4 it was 0%; in the assay on PAK6 it was 0%; with PAK7, 10%. The “%Inh” value in the assay on PCTK1 is reported as 0%; with PCTK2, 0%; with PCTK3, 17%; in the assay on PDGFRA, 0%; with PDGFRB it was 20%; with PDPK1, 0%. Further, the “%Inh” value in the assay on PFTAIRE2 was determined as 6%; with PFTK1, 0%; in the assay on PHKG1, 0%; with PHKG2, 7%; with PIK3C2B it was 0%; in the assay with PIK3C2G it was 0%. The “%Inh” value in the assay with PIK3CA and in the assay on PIK3CB was 0% each time.
As to `COc1ccc(NC(=O)c2ccc(-c3cc(-c4nnc(C)o4)ccc3C)cc2)cc1` [GW595885], the “%Inh” value in the assay with PAK1, in the assay on PAK2, in the assay on PAK3, in the assay on PAK4, in the assay on PAK6 and in the assay on PAK7 was 0% in each case. Further, the “%Inh” value stood at 6% in the assay with PCTK1; 0% in the assay on PCTK2; 24% in the assay on PCTK3; 0% with PDGFRA; 47% in the assay on PDGFRB; 0% in the assay on PDPK1. In addition, the “%Inh” value was 0% in the assay with PFTAIRE2; 5% with PFTK1; 3% with PHKG1; 0% in the assay on PHKG2; 0% with PIK3C2B; 0% in the assay with PIK3C2G. Further, the “%Inh” value in the assay with PIK3CA and in the assay with PIK3CB was 0% throughout.
As for `COc1ccc(NC(=O)Nc2ccc(C)c(-c3ccc(C(=O)Nc4ccncc4)cc3)c2)cc1` [GSK1398475], the “%Inh” value with PAK1 is listed as 0%; in the assay on PAK2, 0%; with PAK3, 3%; with PAK4, 0%; in the assay with PAK6, 0%; with PAK7, 9%. Also, the “%Inh” value amounted to 0% in the assay with PCTK1; 0% in the assay on PCTK2; 0% in the assay with PCTK3; 28% in the assay with PDGFRA; 100% in the assay with PDGFRB; 0% in the assay with PDPK1. Further, the “%Inh” value in the assay on PFTAIRE2 came to 20%; with PFTK1, 24%; in the assay with PHKG1 it was 0%; in the assay with PHKG2 it was 0%; with PIK3C2B it was 0%; with PIK3C2G, 0%. The “%Inh” value in the assay on PIK3CA and with PIK3CB was 0% in each case.
On to `FC(F)(F)c1ccc(-c2cc(-c3c[nH]nc3-c3ccccn3)ccn2)cc1` [GW599550], for which the “%Inh” value in the assay on PAK1 is reported as 11%; with PAK2, 28%; in the assay on PAK3, 32%; with PAK4, 0%; in the assay with PAK6, 0%; in the assay on PAK7, 0%. For the same compound, the “%Inh” value is given as 0% in the assay with PCTK1; 11% in the assay with PCTK2; 25% in the assay on PCTK3; 11% in the assay with PDGFRA; 30% in the assay on PDGFRB; 5% in the assay on PDPK1. For the same compound, the “%Inh” value is 20% with PFTAIRE2; 19% in the assay on PFTK1; 0% in the assay with PHKG1; 21% in the assay with PHKG2; 0% in the assay with PIK3C2B; 0% in the assay on PIK3C2G. For the same compound, the “%Inh” value in the assay with PIK3CA was found to be 3%; in the assay on PIK3CB, 0%.
`Nc1nccc2scc(-c3ccc4c(c3)CCN4C(=O)Cc3cc(F)ccc3F)c12` [GSK2587663]: the “%Inh” value in the assay with PAK1 was 1%; with PAK2 it was 0%; in the assay on PAK3, 19%; in the assay on PAK4, 0%; in the assay on PAK6 it was 0%; in the assay on PAK7, 0%. Also, the “%Inh” value in the assay with PCTK1 was found to be 0%; in the assay on PCTK2 it was 0%; in the assay on PCTK3, 20%; in the assay with PDGFRA it was 0%; in the assay on PDGFRB it was 35%; in the assay on PDPK1, 0%. Moreover, the “%Inh” value with PFTAIRE2 is 15%; with PFTK1 it was 15%; with PHKG1, 4%; in the assay on PHKG2, 0%; with PIK3C2B it was 0%; in the assay with PIK3C2G, 0%. Also, the “%Inh” value in the assay on PIK3CA and in the assay with PIK3CB was 0% each time.
